What all share (assay type): functional
The target of test [1] is Solute carrier family 2, facilitated glucose transporter member 1 (Homo sapiens) (UniProt P11166). Put plainly: ST_JUDE_LEISH: Cytotoxicity at 2uM final concentration against transgenic Leishmania Mexicana promastigotes LmGLUT1 that are glucose transport deficient and complemented with the human glucose transporter GLUT1. Activity is measured by DNA content using SYBR green in vitro.

The target in test [2] is Hexose transporter 1 (Plasmodium falciparum) (UniProt O97467). Put plainly: ST_JUDE_LEISH: Cytotoxicity at 2uM final concentration against transgenic Leishmania Mexicana promastigotes LmPfHT that are glucose transport deficient and complemented with the Plasmodium falciparum hexose transporter. Activity is measured by DNA content using SYBR green in vitro.
For test [3], the target named is Glucose transporter (Leishmania mexicana) (UniProt O61059). Description: ST_JUDE_LEISH: Cytotoxicity at 2uM final concentration against transgenic Leishmania Mexicana promastigotes LmGT2 that are glucose transport deficient and complemented with the L. Mexicana glucose transporter 2. Activity is measured by DNA content using SYBR green in vitro.

Sequence of Solute carrier family 2, facilitated glucose transporter member 1 (Homo sapiens) (P11166 whole entry): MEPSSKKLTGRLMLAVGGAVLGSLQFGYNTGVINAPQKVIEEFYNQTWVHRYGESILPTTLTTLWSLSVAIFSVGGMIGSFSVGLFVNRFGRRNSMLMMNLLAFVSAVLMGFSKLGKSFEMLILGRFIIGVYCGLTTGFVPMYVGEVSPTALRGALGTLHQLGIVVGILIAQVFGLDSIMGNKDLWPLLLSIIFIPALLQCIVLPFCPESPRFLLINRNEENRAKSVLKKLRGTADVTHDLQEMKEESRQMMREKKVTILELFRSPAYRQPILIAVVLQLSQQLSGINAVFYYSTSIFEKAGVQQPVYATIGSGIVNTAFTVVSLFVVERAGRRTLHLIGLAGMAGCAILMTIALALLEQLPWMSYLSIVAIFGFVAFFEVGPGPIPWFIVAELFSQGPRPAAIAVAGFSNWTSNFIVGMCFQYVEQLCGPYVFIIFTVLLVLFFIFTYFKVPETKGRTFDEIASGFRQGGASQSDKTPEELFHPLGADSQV

The term inhibition denotes the change of the read-out against control, counted positive when it falls. In the case of `CC(C)CCn1c(Sc2ccc([N+](=O)[O-])cc2C(F)(F)F)nnc1-c1ccccc1Cl`, the values for the inhibition in test [1], in test [2] and in test [3] were 1.8%, 1.95% and 2.26%, respectively.
`O=C(Nc1cccc(CN2CCN(Cc3ccc(O)cc3)CC2)c1)c1ccc(-c2ccccc2)cc1`: the inhibition in test [1] was 4.37%; in test [2], 2.25%; in test [3], -3.36%.
For `CN(C)CCN(C)Cc1cccc(-c2ccc3c(Nc4cc(O)c(Cl)cc4F)ccnc3c2)c1` the same measures were 1.45%, -0.99% and -2.95%.
As to `NCC1CCCN1Cc1ccc(-c2ccc(-c3nc4cc(F)ccc4[nH]3)cc2)cc1` (centres undefined), the inhibition in test [1] turned out to be 8.49%; in test [2], 5.64%; in test [3], 4.54%.
For `Cc1[nH]c2ccccc2c(=O)c1Br`, the inhibition in test [1] is 5.04%; in test [2], 5.06%; in test [3], -5.87%.
On to `O=C(/C=C/c1ccc(Cl)c(Cl)c1)NCCCCCN1CCC(NC(=O)c2cccc(Cl)c2)CC1`, for which the inhibition in test [1] came to 9.72%; in test [2] it was 10.2%; in test [3], 7.71%.
In the case of `CCCCCCCN(Cc1ccc(OC(C)(C)C(=O)OCC)cc1)C(=O)Nc1ccccc1OC(F)(F)F`, the inhibition in test [1] was 0%; in test [2] it was -1.12%; in test [3], 1.43%.
Consider `O=C(Nc1ccc(-c2cccc(-c3nc4cc(F)ccc4[nH]3)c2)cc1)c1cnn2cccnc12`, for which the inhibition in test [1] was 2.14%; in test [2] it was 3.22%; in test [3], 0.84%.
The matching figures for `Cc1cc(N[C@@H](CC(C)C)C(=O)NCCc2ccccc2)nc(NCCc2cccs2)n1`: 5%, 7.09% and 5.46%.
For `O=C(NCCCCN1CCCC2c3cccc(O)c3CCC21)c1ccc(-c2ccccc2)cc1` (centres undefined), the inhibition is 0.9% in test [1], -0.26% in test [2] and -0.23% in test [3].
For `O=C(/C=C/c1ccc(Cl)c(Cl)c1)NCCCCCCN1CCCN(C(=O)Nc2ccc(F)c(F)c2)CC1` the same measures were 0.72%, 0.44% and 2.39%.
As for `O=C(NCc1ccc(Cl)c(Cl)c1)c1ccc(-c2nc3ccc(Cl)cc3[nH]2)cc1`, the values for the inhibition in test [1], in test [2] and in test [3] were 4.45%, 9.23% and 3.4%, respectively.
The matching figures for `Cc1cc(N)ncc1-c1ccc(NC(=O)Nc2cc(C(F)(F)F)ccc2F)cc1`: 2.41%, 2.25% and 1.43%.
Take `CC(C)(C)C1CCc2nc(N)nc(N)c2C1` (centres undefined): the results for the inhibition in test [1], in test [2] and in test [3] were 44.3%, 55.5% and 46.5%, respectively.
As for `CCc1c(CCNCCCCCCNCCc2ccc(OC)c(OC)c2CC)ccc(OC)c1OC`, the inhibition in test [1] was 8.52%; in test [2] it was 7.29%; in test [3], 6.3%.
For `Cc1ccc(NC(=O)c2c(C)noc2-c2snnc2C)cc1` the same measures were 3.24%, 4.05% and 3.02%.
For `O=C(/C=C/c1ccc(Cl)c(Cl)c1)NCCCCCN1CCC(NS(=O)(=O)c2cc(Cl)cc(Cl)c2)CC1` the same measures were 3.59%, 3.03% and 3.19%.
For `COc1ccc2nccc(N3CCN(CCNCc4ccc5c(n4)NC(=O)CS5)CC3)c2n1`, the inhibition in test [1] worked out at 0.43%; in test [2] it was 1.14%; in test [3] it was 0.07%.
For `Cc1cc(N2CCCC2)nc(Nc2ccc(NC(=O)CC(C)C)cc2)n1` the same measures were 1%, 3.11% and 2.23%.
In the case of `O=C(Nc1ccc(Cl)c(Cl)c1)Nc1ccc2nccc(N3CCNCC3)c2c1`, the inhibition was -0.16% in test [1], 0.06% in test [2] and 0.13% in test [3].
Regarding `Cc1cccc2nc(-c3ccc(-c4cccc(CNCCNC(=O)c5ccnn5C)c4)s3)[nH]c12`, the inhibition in test [1] is 3.8%; in test [2], 4.31%; in test [3], 3.87%.
With `CC(Nc1ncc(-c2ccsc2)c(-c2nccs2)n1)c1ccc2c(c1)OCCO2` (centres undefined), the inhibition came to 5.89% in test [1], 5.47% in test [2] and 7.42% in test [3].
With `COc1cc(Cc2cnc(N)nc2N)ccc1OCc1ccc(-c2ccccc2C#N)cc1`, the inhibition in test [1] is 0.17%; in test [2], 0.47%; in test [3], -0.89%.
Regarding `O=C(/C=C/c1cccc(OC(F)(F)F)c1)NCCCCCN1CCC(c2c[nH]c3ccccc23)CC1`, the values for the inhibition in test [1], in test [2] and in test [3] were 1.81%, 0.75% and -2.1%, respectively.
In the case of `O=C(c1ccc(Cl)c(Cl)c1)N1CCc2c([nH]c3ccccc23)C1CN1CCCC1` (centres undefined), the inhibition in test [1] was determined as 4.26%; in test [2], 5.06%; in test [3] it was 3.77%.
For `CC(=O)Nc1cccc(C(=O)Nc2cccc(-c3ccc(-c4nc5cccc(C)c5[nH]4)s3)c2)c1`, the inhibition in test [1] worked out at 3.54%; in test [2], 1.14%; in test [3], 0.43%.
The matching figures for `C=C[C@]1(C)C[C@@H](OC(=O)CSC2CN3CCC2C3)[C@@]2(C)C3C(=O)CC[C@@]3(CC[C@H]2C)[C@@H](C)[C@@H]1O` (some centres undefined): 72.8%, 73.2% and 59%.
Regarding `CC(C)c1sc(N2CCN(C)CC2)nc1C(=O)Nc1cccc2c1CCCC2`, the values for the inhibition in test [1], in test [2] and in test [3] were 0.42%, 1.67% and 1.79%, respectively.
As to `CCOc1cc(CC)ccc1C1CCN(CCCCNC(=O)c2ccc(NC(=O)c3ccc(C#N)cc3)cc2)CC1`, the figures for the inhibition in test [1], in test [2] and in test [3] were 2.45%, 0.91% and 2.06%, respectively.
On to `CC(C)c1nc(N2CCN(C(=S)NCc3ccccc3)CC2)c(C#N)c2c1COC(C)(C)C2`, for which the values for the inhibition in test [1], in test [2] and in test [3] were -0.1%, 0.47% and 0.22%, respectively.
The matching figures for `Cc1cccc2nc(-c3ccc(-c4cccc(NC(=O)NCc5ccc(F)cc5)c4)cc3)[nH]c12`: 3.38%, 4.77% and 3.65%.
`CN(CCCNCc1ccc2ccccc2c1)CCCNCc1ccc2ccccc2c1`: the inhibition in test [1] came out at 12.4%; in test [2] it was 13.7%; in test [3] it was 3.29%.
In the case of `O=C(/C=C/c1ccc(Cl)c(Cl)c1)NCCCCN1CCCN(C(=O)Nc2ccc(F)c(Cl)c2)CC1`, the inhibition is 3% in test [1], 1.91% in test [2] and -0.33% in test [3].

The values above are taken from ChEMBL document CHEMBL3433997, “St. Jude Leishmania screening dataset” (2016).
